# Results as given in the supplement of paper PMC6992640.
# ± gives the standard deviation of the averaged measurements.
# Assays:
# Assay in all cases: cell viability (% of vehicle); higher = less cytotoxic
# Settings in all cases: 10 µM; 72 h
# HCI01 = tested on: HCI01 (cells of a triple-negative basal-like breast cancer xenograft)
# HCI03 = tested on: HCI03 (cells of an ER-positive luminal breast cancer xenograft)
# HCI09 = tested on: HCI09 (cells of a triple-negative luminal androgen receptor type breast cancer xenograft)
# HCI11 = tested on: HCI11 (cells of an ER-positive luminal breast cancer xenograft)
# HCI13 = tested on: HCI13 (cells of an ER-positive luminal breast cancer xenograft)
# HCI16 = tested on: HCI16 (cells of a triple-negative basal-like breast cancer xenograft)
# UCD52 = tested on: UCD52 (cells of a triple-negative basal-like breast cancer xenograft)
# WHIM2 = tested on: WHIM2 (cells of a triple-negative basal-like breast cancer xenograft)
# WHIM30 = tested on: WHIM30 (cells of a triple-negative basal-like breast cancer xenograft)
# 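Note: PDX cells carrying CMV promoter-driven luciferase, viability read as total photon flux per second by IVIS imaging following D-luciferin, vehicle control 0.1% DMSO.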
compound,measurement,setting,value
COc1cc2c(cc1Cc1cccc(Cl)c1F)c(=O)c(C(=O)O)cn2C(CO)C(C)C (stereo not given) [Elvitegravir (GS-9137)],cell viability,HCI01,114 ± 56
same,cell viability,HCI03,86.7
same,cell viability,HCI09,41.2 ± 36
same,cell viability,HCI11,109
same,cell viability,HCI13,47.4 ± 7.1
same,cell viability,HCI16,124
same,cell viability,UCD52,77.8 ± 6.1
same,cell viability,WHIM2,73.8 ± 7.4
same,cell viability,WHIM30,159 ± 21
CC(C(=O)O)c1ccc2c(c1)CC(=O)c1ccccc1S2 (stereo not given) [Zaltoprofen],cell viability,HCI01,124 ± 32
same,cell viability,HCI03,120
same,cell viability,HCI09,95.5 ± 26
same,cell viability,HCI11,103
same,cell viability,HCI13,134 ± 6.7
same,cell viability,HCI16,112
same,cell viability,UCD52,77.9 ± 11
same,cell viability,WHIM2,98 ± 13
same,cell viability,WHIM30,82.8 ± 5.6
CNCCC(Oc1ccccc1C)c1ccccc1.Cl (stereo not given) [Atomoxetine HCl],cell viability,HCI01,119 ± 8.9
same,cell viability,HCI03,145
same,cell viability,HCI09,111 ± 11
same,cell viability,HCI11,108
same,cell viability,HCI13,105 ± 3.7
same,cell viability,HCI16,130
same,cell viability,UCD52,85 ± 3.7
same,cell viability,WHIM2,88.7 ± 17
same,cell viability,WHIM30,180 ± 28
OC[C@@H](O)[C@@H](O)[C@H](O)[C@@H](O)CO [D-Sorbitol],cell viability,HCI01,96 ± 11
same,cell viability,HCI03,118
same,cell viability,HCI09,107 ± 21
same,cell viability,HCI11,91.5
same,cell viability,HCI13,109 ± 4.5
same,cell viability,HCI16,120
same,cell viability,UCD52,96.3 ± 8
same,cell viability,WHIM2,103 ± 2.6
same,cell viability,WHIM30,120 ± 21
COc1ccc(-n2nc(C(N)=O)c3c2C(=O)N(c2ccc(N4CCCCC4=O)cc2)CC3)cc1 [Apixaban],cell viability,HCI01,100.8 ± 0.64
same,cell viability,HCI03,113
same,cell viability,HCI09,93.5 ± 17
same,cell viability,HCI11,173
same,cell viability,HCI13,149 ± 8.9
same,cell viability,HCI16,82.4
same,cell viability,UCD52,90.7 ± 6.2
same,cell viability,WHIM2,97.6 ± 8.3
same,cell viability,WHIM30,85.2 ± 14
COc1ccc(O)cc1 [Mequinol],cell viability,HCI01,91 ± 10
same,cell viability,HCI03,108
same,cell viability,HCI09,101 ± 13
same,cell viability,HCI11,70.4
same,cell viability,HCI13,124 ± 32
same,cell viability,HCI16,118
same,cell viability,UCD52,71 ± 7.1
same,cell viability,WHIM2,96.5 ± 20
same,cell viability,WHIM30,100 ± 2.8
Nc1cc(C(Cl)=C(Cl)Cl)c(S(N)(=O)=O)cc1S(N)(=O)=O [Clorsulon],cell viability,HCI01,107 ± 17
same,cell viability,HCI03,108
same,cell viability,HCI09,125 ± 47
same,cell viability,HCI11,106
same,cell viability,HCI13,194 ± 11
same,cell viability,HCI16,169
same,cell viability,UCD52,116 ± 11
same,cell viability,WHIM2,112 ± 14
same,cell viability,WHIM30,152 ± 7.4
c1coc(CNc2ncnc3nc[nH]c23)c1 [Kinetin],cell viability,HCI01,109 ± 4.5
same,cell viability,HCI03,123
same,cell viability,HCI09,103 ± 12
same,cell viability,HCI11,100
same,cell viability,HCI13,120 ± 7.4
same,cell viability,HCI16,86.8
same,cell viability,UCD52,102 ± 20
same,cell viability,WHIM2,93.7 ± 4
same,cell viability,WHIM30,121 ± 4.5
Oc1c(Br)cc(Br)c2cccnc12 [Broxyquinoline],cell viability,HCI01,81.5 ± 50
same,cell viability,HCI03,89.1
same,cell viability,HCI09,25.5 ± 7.7
same,cell viability,HCI11,98.1
same,cell viability,HCI13,34.3 ± 4.1
same,cell viability,HCI16,122
same,cell viability,UCD52,72.8 ± 42
same,cell viability,WHIM2,146 ± 60
same,cell viability,WHIM30,98 ± 4.2
COc1ccccc1N1CCN(CCCNc2cc(=O)n(C)c(=O)n2C)CC1.Cl [Urapidil HCl],cell viability,HCI01,96.7 ± 8.1
same,cell viability,HCI03,125
same,cell viability,HCI09,89.54 ± 0.6
same,cell viability,HCI11,80.2
same,cell viability,HCI13,93.3 ± 1.2
same,cell viability,HCI16,105
same,cell viability,UCD52,97.6 ± 7.3
same,cell viability,WHIM2,98.8 ± 5.4
same,cell viability,WHIM30,111 ± 3.3
Nc1nc(=O)c2ncn(COC(CO)CO)c2[nH]1 [Ganciclovir],cell viability,HCI01,63.1 ± 33
same,cell viability,HCI03,124
same,cell viability,HCI09,94.8 ± 2
same,cell viability,HCI11,97.9
same,cell viability,HCI13,112 ± 17
same,cell viability,HCI16,126
same,cell viability,UCD52,87.3 ± 5.8
same,cell viability,WHIM2,93.5 ± 46
same,cell viability,WHIM30,142.4 ± 1.3
CCOC(=O)c1ccc(C#Cc2ccc3c(c2)C(C)(C)CCS3)nc1 [Tazarotene],cell viability,HCI01,141 ± 48
same,cell viability,HCI03,108
same,cell viability,HCI09,127 ± 22
same,cell viability,HCI11,113
same,cell viability,HCI13,184 ± 8.9
same,cell viability,HCI16,97.9
same,cell viability,UCD52,104 ± 16
same,cell viability,WHIM2,123 ± 1.6
same,cell viability,WHIM30,188 ± 10
CC(OC1OCCN(Cc2nc(=O)[nH][nH]2)C1c1ccc(F)cc1)c1cc(C(F)(F)F)cc(C(F)(F)F)c1 (stereo not given) [Aprepitant],cell viability,HCI01,81 ± 48
same,cell viability,HCI03,91.5
same,cell viability,HCI09,77.5 ± 16
same,cell viability,HCI11,86.9
same,cell viability,HCI13,35.8 ± 4.5
same,cell viability,HCI16,66.1
same,cell viability,UCD52,75.3 ± 3.8
same,cell viability,WHIM2,100 ± 11
same,cell viability,WHIM30,83.6 ± 3.1
Nc1ncnc2c1ncn2C1OC(CO)C(O)C1O (stereo not given) [Adenosine],cell viability,HCI01,99.7 ± 3.6
same,cell viability,HCI03,123
same,cell viability,HCI09,90.4 ± 15
same,cell viability,HCI11,96.9
same,cell viability,HCI13,66.2 ± 4.5
same,cell viability,HCI16,97.7
same,cell viability,UCD52,95.7 ± 3.5
same,cell viability,WHIM2,121 ± 34
same,cell viability,WHIM30,124 ± 16
CN(CC/C=C1C2=CC=CC=C2C=CC3=CC=CC=C3\1)C.Cl [Cyclobenzaprine HCl],cell viability,HCI01,98.1 ± 17
same,cell viability,HCI03,95.1
same,cell viability,HCI09,73.5 ± 0.81
same,cell viability,HCI11,84.5
same,cell viability,HCI13,131 ± 4.4
same,cell viability,HCI16,92.3
same,cell viability,UCD52,76.4 ± 0.93
same,cell viability,WHIM2,89.6 ± 14
same,cell viability,WHIM30,89.9 ± 1.5
COC(=O)C1=C(C)NC(C)=C(C(=O)OC)C1c1ccccc1[N+](=O)[O-] [Nifedipine],cell viability,HCI01,82.2 ± 18
same,cell viability,HCI03,130
same,cell viability,HCI09,66.9 ± 6.3
same,cell viability,HCI11,71.2
same,cell viability,HCI13,93.3 ± 14
same,cell viability,HCI16,111
same,cell viability,UCD52,92.25 ± 0.35
same,cell viability,WHIM2,92.3 ± 17
same,cell viability,WHIM30,110.7 ± 0.67
Br.CN(C)CCC[C@]1(c2ccc(F)cc2)OCc2cc(C#N)ccc21 [Citalopram hydrobromide],cell viability,HCI01,103 ± 25
same,cell viability,HCI03,138
same,cell viability,HCI09,93.7 ± 14
same,cell viability,HCI11,108
same,cell viability,HCI13,103 ± 6.7
same,cell viability,HCI16,129
same,cell viability,UCD52,106 ± 9
same,cell viability,WHIM2,94.2 ± 24
same,cell viability,WHIM30,87.9 ± 8.7
CCCCC(C)(O)C/C=C/[C@H]1[C@H](O)CC(=O)[C@@H]1CCCCCCC(=O)OC (mixture of isomers) [Misoprostol],cell viability,HCI01,95 ± 25
same,cell viability,HCI03,120
same,cell viability,HCI09,107 ± 12
same,cell viability,HCI11,101
same,cell viability,HCI13,123 ± 9.4
same,cell viability,HCI16,112
same,cell viability,UCD52,96.6 ± 8.3
same,cell viability,WHIM2,93.1 ± 9.9
same,cell viability,WHIM30,107 ± 4.6
O=C(NCCN1CCOCC1)c1ccc(Cl)cc1,cell viability,HCI01,129.4 ± 0.71
same,cell viability,HCI03,171
same,cell viability,HCI09,114 ± 22
same,cell viability,HCI11,113
same,cell viability,HCI13,102 ± 2.1
same,cell viability,HCI16,110
same,cell viability,UCD52,109 ± 8.9
same,cell viability,WHIM2,111 ± 16
same,cell viability,WHIM30,138 ± 4
CN(C)CCCN1c2ccccc2CCc2ccccc21.Cl [Imipramine (hydrochloride)],cell viability,HCI01,104 ± 14
same,cell viability,HCI03,88.1
same,cell viability,HCI09,84.9 ± 5.2
same,cell viability,HCI11,60
same,cell viability,HCI13,95.1 ± 1.8
same,cell viability,HCI16,119
same,cell viability,UCD52,90.4 ± 7.2
same,cell viability,WHIM2,82.5 ± 12
same,cell viability,WHIM30,79.7 ± 8.5
